Laboratory results taken from the supplement of paper PMC10849652.
Targets with a hit are over-represented here; the source holds about 8,800 in all. About 0.5% of all pairs of compound and target were hits.

Legend:
Assay in all cases: log2 fold change, soluble protein after heating vs DMSO (PISA); higher = thermal stabilisation; K562 lysate, 10 uM; active = over 0.2 and 3.5 SD of the protein, either way, in both replicates (recomputed)
alvocidib = compound: CN1CC[C@H](c2c(O)cc(O)c3c(=O)cc(-c4ccccc4Cl)oc23)[C@H](O)C1 [alvocidib]
Procedure, shortened: (§1)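 To prepare the extract, K562 pellets were dounce-homogenised in PBS pH 7.4 with 1 mM MgCl2, giving crude material at 1 mg/mL protein. This was treated with 10 μM compound for 30 min, then heated in aliquots for 3 min over 48°C-58°C before pooling and addition of NP-40 to 0.5% at 4°C. Centrifugation at 21,000xg for 90 min left soluble protein in the supernatant, which TMTpro 16plex LC-MS/MS quantified with equalised channel sums. Results are log-two fold changes in thermal stability compared with solvent controls, from duplicates.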

Tubastatin A = compound: CN1CCc2c(c3ccccc3n2Cc2ccc(C(=O)NO)cc2)C1 [Tubastatin A]
Procedure, shortened: as §1

[1] = compound: CNC(=O)C1=CC=CC=C1NC2=NC(=NC=C2Cl)NC3=C(C=C(C=C3)N4CCOCC4)OC
Procedure, shortened: as §1

defactinib = compound: CNC(=O)c1ccc(Nc2ncc(C(F)(F)F)c(NCc3nccnc3N(C)S(C)(=O)=O)n2)cc1 [defactinib]
Procedure, shortened: as §1

[2] = compound: CNc1nc(-c2ccc3c(N)n[nH]c3c2)cc(N2C[C@@H](C(=O)NC3CCCCC3)CC[C@H]2C)n1
Procedure, shortened: as §1

encorafenib = compound: COC(=O)N[C@@H](C)CNc1nccc(-c2cn(C(C)C)nc2-c2cc(Cl)cc(NS(C)(=O)=O)c2F)n1 [encorafenib]
Procedure, shortened: as §1

[3] = compound: COC(=O)[C@H](CCSC)NC(=O)C1=C(C=C(C=C1)NC[C@H](CS)N)C2=CC=CC=C2
Procedure, shortened: as §1

alisertib = compound: COc1cc(Nc2ncc3c(n2)-c2ccc(Cl)cc2C(c2c(F)cccc2OC)=NC3)ccc1C(=O)O [alisertib]
Procedure, shortened: as §1

[4] = compound: COc1cc2nc(-c3cc(F)ccc3O)nc(N[C@@H]3CNC[C@H]3C(C)(C)O)c2cc1OC
Procedure, shortened: as §1

gefitinib = compound: COc1cc2ncnc(Nc3ccc(F)c(Cl)c3)c2cc1OCCCN1CCOCC1 [gefitinib]
Procedure, shortened: as §1

lapatinib = compound: CS(=O)(=O)CCNCc1ccc(-c2ccc3ncnc(Nc4ccc(OCc5cccc(F)c5)c(Cl)c4)c3c2)o1 [lapatinib]
Procedure, shortened: as §1

pictilisib = compound: CS(=O)(=O)N1CCN(Cc2cc3nc(-c4cccc5[nH]ncc45)nc(N4CCOCC4)c3s2)CC1 [pictilisib]
Procedure, shortened: as §1

crizotinib = compound: C[C@@H](Oc1cc(-c2cnn(C3CCNCC3)c2)cnc1N)c1c(Cl)ccc(F)c1Cl [crizotinib]
Procedure, shortened: as §1

[5] = compound: C[C@H](C1=CC=C(C=C1)C(=O)NC2=C3C=CNC3=NC=C2)N
Procedure, shortened: as §1

duvelisib = compound: C[C@H](Nc1ncnc2nc[nH]c12)c1cc2cccc(Cl)c2c(=O)n1-c1ccccc1 [duvelisib]
Procedure, shortened: as §1

gandotinib = compound: Cc1cc(Nc2cc(CN3CCOCC3)c3nc(C)c(Cc4ccc(Cl)cc4F)n3n2)n[nH]1 [gandotinib]
Procedure, shortened: as §1

tozasertib = compound: Cc1cc(Nc2cc(N3CCN(C)CC3)nc(Sc3ccc(NC(=O)C4CC4)cc3)n2)n[nH]1 [tozasertib]
Procedure, shortened: as §1

doramapimod = compound: Cc1ccc(-n2nc(C(C)(C)C)cc2NC(=O)Nc2ccc(OCCN3CCOCC3)c3ccccc23)cc1 [doramapimod]
Procedure, shortened: as §1

bafetinib = compound: Cc1ccc(NC(=O)c2ccc(CN3CC[C@H](N(C)C)C3)c(C(F)(F)F)c2)cc1Nc1nccc(-c2cncnc2)n1 [bafetinib]
Procedure, shortened: as §1

[6] = compound: Cc1cccc(CC(=O)N2CCc3c2ccc(-c2cn(C)c4ncnc(N)c24)c3F)n1
Procedure, shortened: as §1

Measured: log2 fold change

YRDC (UniProt Q86U90)
Sequence of UniProt Q86U90 (Q86U90 whole entry, looked up): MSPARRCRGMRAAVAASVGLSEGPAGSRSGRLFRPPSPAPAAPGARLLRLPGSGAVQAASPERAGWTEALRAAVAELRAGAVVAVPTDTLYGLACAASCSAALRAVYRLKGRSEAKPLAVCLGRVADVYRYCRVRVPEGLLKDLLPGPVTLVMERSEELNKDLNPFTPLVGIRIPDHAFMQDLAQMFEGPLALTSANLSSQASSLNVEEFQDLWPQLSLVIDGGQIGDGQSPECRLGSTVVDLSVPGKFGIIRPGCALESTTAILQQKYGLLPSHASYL
inactive: alvocidib 0.015 | Tubastatin A -0.006 | [1] 0.044 | defactinib -0.023 | [2] 0.043 | encorafenib 0.003 | [3] -0.1 | alisertib -0.014 | [4] -0.004 | gefitinib -0.001 | lapatinib -0.028 | pictilisib -0.038 | crizotinib -0.047 | [5] -0.039 | duvelisib 0.018 | gandotinib 0.055 | tozasertib 0.027 | doramapimod 0.035 | bafetinib 0.022 | [6] 0.01

ZMYND8 isoform 19 (UniProt Q9ULU4)
Sequence of UniProt Q9ULU4 (Q9ULU4 whole entry, looked up): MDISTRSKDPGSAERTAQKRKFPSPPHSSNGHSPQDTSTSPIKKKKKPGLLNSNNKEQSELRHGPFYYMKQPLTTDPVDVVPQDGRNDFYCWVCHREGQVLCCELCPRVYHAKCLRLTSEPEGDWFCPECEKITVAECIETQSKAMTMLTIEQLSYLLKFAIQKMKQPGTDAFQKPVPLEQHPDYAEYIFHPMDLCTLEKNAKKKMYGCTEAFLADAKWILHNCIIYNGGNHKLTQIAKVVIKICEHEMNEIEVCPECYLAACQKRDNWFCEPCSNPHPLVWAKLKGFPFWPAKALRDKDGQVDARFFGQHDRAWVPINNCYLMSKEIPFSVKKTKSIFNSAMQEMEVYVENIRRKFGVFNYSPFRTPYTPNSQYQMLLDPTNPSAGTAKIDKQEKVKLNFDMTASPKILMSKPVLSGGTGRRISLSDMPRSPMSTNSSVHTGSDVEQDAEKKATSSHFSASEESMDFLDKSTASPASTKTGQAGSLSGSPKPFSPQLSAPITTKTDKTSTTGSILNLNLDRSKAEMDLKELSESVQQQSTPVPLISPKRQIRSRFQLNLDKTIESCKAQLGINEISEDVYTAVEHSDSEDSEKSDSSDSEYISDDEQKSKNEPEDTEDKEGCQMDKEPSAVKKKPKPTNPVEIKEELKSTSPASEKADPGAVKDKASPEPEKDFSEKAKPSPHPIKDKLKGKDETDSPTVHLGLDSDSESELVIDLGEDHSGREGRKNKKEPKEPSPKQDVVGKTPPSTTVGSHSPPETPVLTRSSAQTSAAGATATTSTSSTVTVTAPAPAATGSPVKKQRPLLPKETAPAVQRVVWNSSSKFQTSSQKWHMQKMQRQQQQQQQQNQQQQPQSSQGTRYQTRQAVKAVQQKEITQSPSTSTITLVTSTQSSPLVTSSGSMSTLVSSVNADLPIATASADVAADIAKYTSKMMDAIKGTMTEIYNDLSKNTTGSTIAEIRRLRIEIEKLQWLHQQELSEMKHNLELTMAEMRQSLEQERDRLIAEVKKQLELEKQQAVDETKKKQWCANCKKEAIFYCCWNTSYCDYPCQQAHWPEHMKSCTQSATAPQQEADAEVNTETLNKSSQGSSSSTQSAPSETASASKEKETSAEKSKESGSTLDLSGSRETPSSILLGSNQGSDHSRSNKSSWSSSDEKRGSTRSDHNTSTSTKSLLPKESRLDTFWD
inactive: alvocidib 0 | Tubastatin A -0.091 | [1] 0.017 | defactinib 0.104 | [2] -0.052 | encorafenib -0.002 | [3] 0.065 | alisertib 0.022 | [4] -0.046 | gefitinib -0.023 | lapatinib -0.017 | pictilisib -0.044 | crizotinib -0.109 | [5] -0.105 | duvelisib -0.006 | gandotinib 0.092 | tozasertib 0.035 | doramapimod 0.001 | bafetinib -0.028 | [6] 0.049

VAC14 (UniProt Q08AM6)
Sequence of UniProt Q08AM6 (Q08AM6 whole entry, looked up): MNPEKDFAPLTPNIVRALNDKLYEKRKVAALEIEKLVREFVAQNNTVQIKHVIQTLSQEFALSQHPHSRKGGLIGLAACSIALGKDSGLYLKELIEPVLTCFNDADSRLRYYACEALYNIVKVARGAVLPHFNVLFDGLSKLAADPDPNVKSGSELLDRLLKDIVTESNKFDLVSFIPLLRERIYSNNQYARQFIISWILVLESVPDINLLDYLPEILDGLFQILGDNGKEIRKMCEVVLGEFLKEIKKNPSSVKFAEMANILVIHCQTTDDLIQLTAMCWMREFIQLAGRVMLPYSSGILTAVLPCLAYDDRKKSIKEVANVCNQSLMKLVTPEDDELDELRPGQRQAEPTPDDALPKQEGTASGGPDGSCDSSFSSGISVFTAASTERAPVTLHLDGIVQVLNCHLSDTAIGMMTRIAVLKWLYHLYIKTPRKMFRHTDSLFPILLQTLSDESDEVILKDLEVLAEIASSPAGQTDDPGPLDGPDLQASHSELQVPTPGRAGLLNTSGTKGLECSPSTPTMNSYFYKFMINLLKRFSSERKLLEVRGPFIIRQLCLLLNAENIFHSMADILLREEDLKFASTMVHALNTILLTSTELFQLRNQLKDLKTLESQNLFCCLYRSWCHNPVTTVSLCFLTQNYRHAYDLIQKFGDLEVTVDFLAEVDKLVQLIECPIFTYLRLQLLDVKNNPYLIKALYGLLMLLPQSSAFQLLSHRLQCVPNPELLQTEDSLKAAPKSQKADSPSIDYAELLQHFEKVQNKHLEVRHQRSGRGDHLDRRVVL
inactive: alvocidib 0 | Tubastatin A -0.036 | [1] 0.022 | defactinib 0.007 | [2] 0.005 | encorafenib 0.04 | [3] -0.051 | alisertib 0.008 | [4] 0.006 | gefitinib 0.003 | lapatinib -0.034 | pictilisib -0.005 | crizotinib -0.047 | [5] -0.028 | duvelisib -0.004 | gandotinib -0.069 | tozasertib -0.005 | doramapimod 0.037 | bafetinib -0.036 | [6] 0.067

ZNHIT6 (UniProt Q9NWK9)
Sequence of UniProt Q9NWK9 (Q9NWK9 whole entry, looked up): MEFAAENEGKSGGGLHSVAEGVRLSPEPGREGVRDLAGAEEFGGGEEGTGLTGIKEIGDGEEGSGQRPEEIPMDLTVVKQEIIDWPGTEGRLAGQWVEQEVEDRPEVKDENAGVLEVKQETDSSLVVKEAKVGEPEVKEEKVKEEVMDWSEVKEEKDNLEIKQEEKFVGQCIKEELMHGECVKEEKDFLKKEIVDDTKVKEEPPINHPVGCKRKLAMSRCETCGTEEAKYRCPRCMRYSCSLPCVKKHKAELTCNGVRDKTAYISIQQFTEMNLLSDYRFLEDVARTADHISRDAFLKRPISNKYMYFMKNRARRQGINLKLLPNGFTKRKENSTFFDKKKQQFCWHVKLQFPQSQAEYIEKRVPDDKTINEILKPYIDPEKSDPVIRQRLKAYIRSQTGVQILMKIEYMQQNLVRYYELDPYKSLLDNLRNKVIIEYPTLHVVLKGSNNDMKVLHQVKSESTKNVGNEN
inactive: alvocidib 0.004 | Tubastatin A -0.046 | [1] 0.034 | defactinib -0.04 | [2] 0.086 | encorafenib 0.037 | [3] 0.118 | alisertib -0.021 | [4] -0.022 | gefitinib 0.008 | lapatinib 0.042 | pictilisib 0.006 | crizotinib -0.006 | [5] 0.061 | duvelisib -0.002 | gandotinib 0.008 | tozasertib -0.029 | doramapimod -0.024 | bafetinib -0.026 | [6] -0.004

WRN (UniProt Q14191)
inactive: alvocidib -0.029 | Tubastatin A -0.071 | [1] -0.007 | defactinib 0.023 | [2] -0.025 | encorafenib 0.016 | [3] -0.013 | alisertib -0.037 | [4] 0 | gefitinib 0.047 | lapatinib -0.008 | pictilisib 0.006 | crizotinib -0.031 | [5] -0.042 | duvelisib -0.034 | gandotinib -0.008 | tozasertib 0.037 | doramapimod 0.02 | bafetinib -0.064 | [6] 0.073

ZNF598 isoform 3 (UniProt Q86UK7)
Sequence of UniProt Q86UK7 (Q86UK7 whole entry, looked up): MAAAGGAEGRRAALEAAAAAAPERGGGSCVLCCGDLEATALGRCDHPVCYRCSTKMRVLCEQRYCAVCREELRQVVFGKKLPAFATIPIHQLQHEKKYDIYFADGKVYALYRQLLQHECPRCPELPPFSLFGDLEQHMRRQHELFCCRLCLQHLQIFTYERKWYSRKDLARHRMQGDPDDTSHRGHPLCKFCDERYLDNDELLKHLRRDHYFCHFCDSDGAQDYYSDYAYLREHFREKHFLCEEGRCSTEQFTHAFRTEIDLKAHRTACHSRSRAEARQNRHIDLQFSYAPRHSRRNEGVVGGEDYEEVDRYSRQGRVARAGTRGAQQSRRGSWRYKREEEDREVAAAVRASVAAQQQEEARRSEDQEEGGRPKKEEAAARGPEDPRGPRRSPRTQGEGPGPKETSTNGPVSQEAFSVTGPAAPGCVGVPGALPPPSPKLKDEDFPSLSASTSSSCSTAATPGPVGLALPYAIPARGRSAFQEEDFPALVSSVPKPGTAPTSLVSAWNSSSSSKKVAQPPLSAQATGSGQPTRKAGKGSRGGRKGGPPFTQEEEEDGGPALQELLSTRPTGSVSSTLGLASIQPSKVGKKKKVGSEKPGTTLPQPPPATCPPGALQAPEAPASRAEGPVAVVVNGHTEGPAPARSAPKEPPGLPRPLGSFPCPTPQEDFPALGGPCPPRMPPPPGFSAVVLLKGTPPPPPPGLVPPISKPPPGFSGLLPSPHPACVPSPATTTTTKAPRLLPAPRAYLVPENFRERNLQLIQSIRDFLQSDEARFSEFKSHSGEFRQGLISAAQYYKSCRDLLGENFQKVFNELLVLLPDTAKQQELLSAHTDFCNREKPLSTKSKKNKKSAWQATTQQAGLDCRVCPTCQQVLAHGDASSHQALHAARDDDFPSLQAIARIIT
inactive: alvocidib -0.01 | Tubastatin A -0.095 | [1] 0.025 | defactinib 0.004 | [2] 0.015 | encorafenib 0.004 | [3] -0.039 | alisertib 0.009 | [4] 0.012 | gefitinib 0.007 | lapatinib 0.027 | pictilisib 0.005 | crizotinib 0.006 | [5] -0.01 | duvelisib -0.01 | gandotinib 0.023 | tozasertib 0.048 | doramapimod 0.024 | bafetinib -0.012 | [6] 0.015

ZC2HC1A (UniProt Q96GY0)
Sequence of UniProt Q96GY0 (Q96GY0 whole entry, looked up): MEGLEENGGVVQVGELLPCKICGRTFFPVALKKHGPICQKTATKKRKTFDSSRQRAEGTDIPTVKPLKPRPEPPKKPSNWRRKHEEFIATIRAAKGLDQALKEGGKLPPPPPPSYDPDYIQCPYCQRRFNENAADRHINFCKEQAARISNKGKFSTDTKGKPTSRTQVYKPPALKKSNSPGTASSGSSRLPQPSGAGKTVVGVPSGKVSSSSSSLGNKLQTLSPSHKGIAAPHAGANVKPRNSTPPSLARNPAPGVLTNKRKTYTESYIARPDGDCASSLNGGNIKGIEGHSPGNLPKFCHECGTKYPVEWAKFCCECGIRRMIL
inactive: alvocidib -0.034 | Tubastatin A -0.044 | [1] -0.021 | defactinib -0.155 | [2] -0.04 | encorafenib 0.03 | alisertib -0.073 | [4] -0.021 | gefitinib 0.019 | lapatinib 0.004 | pictilisib 0.056 | crizotinib -0.009 | [5] -0.082 | duvelisib 0 | gandotinib 0.053 | tozasertib 0.007 | doramapimod -0.021 | bafetinib 0.052 | [6] 0.103
active: [3] -0.235

USP34 (UniProt Q70CQ2)
inactive: alvocidib 0.035 | Tubastatin A -0.045 | [1] 0.009 | defactinib 0.006 | [2] -0.014 | encorafenib 0.033 | [3] 0.09 | alisertib 0 | [4] 0.017 | gefitinib 0.013 | lapatinib -0.002 | pictilisib -0.008 | crizotinib -0.094 | [5] 0.03 | duvelisib 0.004 | gandotinib -0.122 | tozasertib 0.011 | doramapimod 0.01 | bafetinib -0.041 | [6] 0.018
